The values below come from article PMC7819943, “Rice protein-binding microarrays: a tool to detect cis-acting elements near promoter regions in rice”.

Over roughly 68,000 sequences, “fluorescence intensity (a.u.)” has its median near 9,100; the highest 2% begin near 16,000. Shown is part of a subset that was picked to be rich in the highest values.

Sequence of OsWRKY34 (Q0JBA9 entry or part of it): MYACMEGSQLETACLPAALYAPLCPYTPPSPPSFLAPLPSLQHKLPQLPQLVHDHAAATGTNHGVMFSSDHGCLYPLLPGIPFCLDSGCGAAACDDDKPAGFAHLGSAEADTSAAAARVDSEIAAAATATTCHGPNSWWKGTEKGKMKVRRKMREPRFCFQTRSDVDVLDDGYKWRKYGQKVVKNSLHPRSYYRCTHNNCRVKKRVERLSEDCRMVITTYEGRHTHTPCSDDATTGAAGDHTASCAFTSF

The assay has as its target OsWRKY34 (Oryza sativa, UniProt Q0JBA9 1-250). In words: protein-binding microarray (RPBM); PBS, 2% BSA, 51.3 ng/ul salmon testes DNA, 50 uM zinc acetate, 200 nM TF, 25 C, 1 h; high values mean tight binding. Particulars: protein: recombinant; tags: N-terminal polyhistidine and DsRed monomer fusion (pET32a); label: CyDye5-dUTP incorporated in the synthesized complementary strand; 3' TTTTT single-stranded linker to array surface; dsDNA, one strand shown. An outline of the steps: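 Polyhistidine-tagged DsRed fusions of transcription factors, joined at the N-terminus, were expressed in E. coli BL21-CodonPlus and isolated on Ni–NTA. They were incubated at 200 nM for 1 h at 25 °C on a custom Agilent array, double-stranded and BSA-blocked, in PBS with 2% BSA, salmon testes DNA and 50 µM zinc acetate. The binding signal is per-feature fluorescence intensity (arbitrary units) read on an Axon 4000B scanner after washing.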
As for “GGGCTTGTTGGGGTTGCTGTGGTAGCCGGGAGGGAGGGGACGGAGTCACCTAGTGCAG”, the binding signal was 28500 fluorescence intensity (a.u.).

“CATGTCGTCGTCGTGGTGGTGGTGGTGGTGGTGGGGCGGGCGGAGTCACCTAGTGCAG”: the binding signal was 43400 fluorescence intensity (a.u.).

Turning to “AAACATGTGCTAAAAAGTCAACGGTGTCAAATATTTCGAACGGAGTCACCTAGTGCAG”, the binding signal is 15600 fluorescence intensity (a.u.).

Take “TCGCGTAGGGGAGGGGTGAAATATATTTTTTATGCCGGGCCGGAGTCACCTAGTGCAG”: the binding signal is 18000 fluorescence intensity (a.u.).

On to “CATGTGTGGTGAGCATATTTGTTTGTACTGTTGTATTTTACGGAGTCACCTAGTGCAG”, for which the binding signal was 9560 fluorescence intensity (a.u.).

As for “TCAAACGATGCCATTCACCACGTGCCACTTTATATCAAACCGGAGTCACCTAGTGCAG”, the binding signal was 11700 fluorescence intensity (a.u.).

As to “GTTTGTCGTAGTAGTTTATTTTTGACACCGGCTTTCAAATCGGAGTCACCTAGTGCAG”, the binding signal is 9880 fluorescence intensity (a.u.).

Turning to “GTTGACTTTTTTAAACATGTTGGACCGTTCGTCTTATTCACGGAGTCACCTAGTGCAG”, the binding signal was 9150 fluorescence intensity (a.u.).

As to “TTGACTTTTTAGCACATGTTTGACCGTTCGTCTTATTCAACGGAGTCACCTAGTGCAG”, the binding signal is 8480 fluorescence intensity (a.u.).

Take “CGTTGACTTTTCTAAACATGTTTGACCGTTCGTCTTATTCCGGAGTCACCTAGTGCAG”: the binding signal was 28400 fluorescence intensity (a.u.).

As for “CATTGACTTTTTTAAACATGTTTGACTGTTCGTCTTATTCCGGAGTCACCTAGTGCAG”, the binding signal is 11500 fluorescence intensity (a.u.).

For “CCGTTTCAAAATATTTGACACCGTTGACTTTTTAGTACGTCGGAGTCACCTAGTGCAG”, the binding signal is 26800 fluorescence intensity (a.u.).

Regarding “AAAAAATACTATCTATGTACCCCTCCGTTTCTTTTTATTTCGGAGTCACCTAGTGCAG”, the binding signal was 8890 fluorescence intensity (a.u.).

Take “TCAACACAGCAACGTTTCACTTTCATATCATCTGATTATTCGGAGTCACCTAGTGCAG”: the binding signal is 8470 fluorescence intensity (a.u.).

Regarding “GGTGCGTGGGTGGTGGTCTTTTTCTTTTTCCTAGTTACGACGGAGTCACCTAGTGCAG”, the binding signal was 29400 fluorescence intensity (a.u.).

As for “GTTAACTTTTTAGAACATGTTTGACCGTTCGTCTTATTCACGGAGTCACCTAGTGCAG”, the binding signal was 8930 fluorescence intensity (a.u.).

On to “CTAGAAGGTGACTTTTCCAACTCAACTCTCGTTTTTTCACCGGAGTCACCTAGTGCAG”, for which the binding signal was 11500 fluorescence intensity (a.u.).

Regarding “ACCTTTCCTTTCATCTCTTCCGCTGGTTTTGTGGGATATTCGGAGTCACCTAGTGCAG”, the binding signal was 12800 fluorescence intensity (a.u.).

For “AAACCTCCACCACCACCGCCACCACCGCCGCGCAAAACCCCGGAGTCACCTAGTGCAG”, the binding signal is 8700 fluorescence intensity (a.u.).

In the case of “AATCTGTGGGCAGGGGCGGCGACGTCGGCGGGCGAGGGCTCGGAGTCACCTAGTGCAG”, the binding signal was 8660 fluorescence intensity (a.u.).

Regarding “GCTGTTGACTTTCGACCTACGTTTGACCATTCGTTTTATTCGGAGTCACCTAGTGCAG”, the binding signal was 20600 fluorescence intensity (a.u.).

For the sequence “CAACGAAAATACTAACAACATGCACCTGGCCGCGTTGACCCGGAGTCACCTAGTGCAG”, the binding signal is 13900 fluorescence intensity (a.u.).

As to “GCTACTGGTGCCGGCCGCCGTCCTCCTGCTTCCGCCGCCGCGGAGTCACCTAGTGCAG”, the binding signal is 9560 fluorescence intensity (a.u.).

Consider “ATATCTCATACTATCTCTCTTCCGTCGTTCCGTGTTGGCCCGGAGTCACCTAGTGCAG”, for which the binding signal is 10900 fluorescence intensity (a.u.).

With “TGACTTTTTAGCATATGTTTGACCGCTCGTCTTATTCAAACGGAGTCACCTAGTGCAG”, the binding signal was 8220 fluorescence intensity (a.u.).

In the case of “ACCGTTGACTTTTTAGCACATGTTTGACCGCTCGTCTTATCGGAGTCACCTAGTGCAG”, the binding signal is 54800 fluorescence intensity (a.u.).

On to “GACTTTTTAGCACATGTTTGACCGTTCGTCTTATTCAAAACGGAGTCACCTAGTGCAG”, for which the binding signal was 10800 fluorescence intensity (a.u.).

With “CTCCGTCACTCAGATTTAATACATGACTCTCTATTATTCCCGGAGTCACCTAGTGCAG”, the binding signal is 9060 fluorescence intensity (a.u.).

Take “AGAAGGGAAGGGGAGGGGAGGGCGGGACGCCGGCCGGAGCCGGAGTCACCTAGTGCAG”: the binding signal was 10200 fluorescence intensity (a.u.).

For the sequence “GGGATGGGTAGGGGTGGGTTGTGCTGTATTATACTACACCCGGAGTCACCTAGTGCAG”, the binding signal was 19200 fluorescence intensity (a.u.).

With “TGTTTGGTGCTGTCGGTACATGGGTGGTGGTTTTTTCTTTCGGAGTCACCTAGTGCAG”, the binding signal is 17500 fluorescence intensity (a.u.).

With “TTTGGGATAAATCATGAGGGGTTAAAAGTTGTTATATTTTCGGAGTCACCTAGTGCAG”, the binding signal was 10100 fluorescence intensity (a.u.).

In the case of “AGGATCGAGGAATTCAGTTAAGCAAAAATATTTATACATGCGGAGTCACCTAGTGCAG”, the binding signal is 47600 fluorescence intensity (a.u.).

Regarding “ACGCAGGGGAGGGAGGGAGCGGTGGTGGTGGCGGCGGCGCCGGAGTCACCTAGTGCAG”, the binding signal is 14000 fluorescence intensity (a.u.).

As to “CTTGCGGTTCATTTGGGGTTGGTTGGTTCTAGGGTACTGTCGGAGTCACCTAGTGCAG”, the binding signal is 16700 fluorescence intensity (a.u.).

Take “CAGATCGACTCGACTCGACCAGGTTCTCTCGTTTTTACTCCGGAGTCACCTAGTGCAG”: the binding signal is 9940 fluorescence intensity (a.u.).

Regarding “CTCTCTCTCTGCTGCTGCTCTCTAATCAGTAACCAGTAGTCGGAGTCACCTAGTGCAG”, the binding signal is 9580 fluorescence intensity (a.u.).

With “TTGTTTATTTAAGGTGTGATTGTATTTGGATCATGTTTTGCGGAGTCACCTAGTGCAG”, the binding signal was 8980 fluorescence intensity (a.u.).

Consider “GGGGTATAATTTGTGTCTTAGCTGATAGAATGTGCAGTTGCGGAGTCACCTAGTGCAG”, for which the binding signal was 9980 fluorescence intensity (a.u.).

As to “AAGGACCCAGCTGTTCGCCACGTGTGCGTGTTGACTTCCACGGAGTCACCTAGTGCAG”, the binding signal was 9780 fluorescence intensity (a.u.).

Consider “ATAGTACGAATGGTTAGCCCAAAAGTCAGTGTCTTCATTCCGGAGTCACCTAGTGCAG”, for which the binding signal is 10300 fluorescence intensity (a.u.).

Take “CACTGCTTCTCACCCAACTCGCGCGCGCCATTCCTTGCCTCGGAGTCACCTAGTGCAG”: the binding signal was 11600 fluorescence intensity (a.u.).
